Not all results are given here.
aSyn 5UTR act: Activators via SNCA 5'UTR binding, MLPCN; alpha-synuclein 5'UTR reporter, activators screen; activity score, % (tested at 7.5 µM), hits read low; hit rate 7.1% among 300,000; AID 1814, 2009; in the data active = activity score below about -60%
Starred values were filed as active, the others as inactive.

SMILES	aSyn 5UTR act
CS(=O)(=O)N1N=C(c2ccc(Br)cc2)CC1c1ccc2c(c1)OCO2 (stereo not drawn)	-322*
COc1cccc(NC(=O)C(=O)NCCC2CCCCN2S(=O)(=O)c2ccccc2)c1 (stereo not drawn)	-158*
CNc1cccc2c1C(=O)c1ccccc1C2=O	-119*
COc1ccccc1/C=C\C=N\NC(=O)c1ccco1	-98*
Cc1ccc(C(=O)NCCc2csc(-c3cccnc3)n2)cc1	-77*
CCOc1cc(/C=C/C(=O)Nc2ccc(C(=O)NCCN(CC)CC)cc2)ccc1OCC(C)C	47
CCOc1cc(-c2ccccc2)nc(N)n1	-112*
c1ccc(-c2ccc3c(c2)NCCN3)cc1	-113*
COc1ccc(OC)c(NS(=O)(=O)c2ccc(SC)cc2)c1	-161*
COc1ccc(OCc2cc(C(=O)N3CCC(c4ccccc4)CC3)no2)c(Cl)c1	-63*
Cc1nn(-c2nc3ccccc3s2)c(C)c1Oc1ccccc1O	-77*
Nc1ccc(N2CCCCC2)cc1N1CCCCC1	85
CNc1nnc(-c2ccc(OC)cc2)s1	-75*
O=C(NCCc1cccs1)c1cccs1	-147*
O=C(Nc1nc(-c2ccccc2)cs1)C1CCCO1 (stereo not drawn)	-66*
Nc1ccn([C@@H]2O[C@H](CO)[C@@H](O)C2O)c(=O)n1 (stereo partly drawn)	72
O=C(Nc1ccc(Cl)cn1)c1ccc2ccccc2n1	-96*
Cc1ccc(CSc2ccc(-c3ccco3)nn2)cc1	-142*
COc1ccc(Cl)cc1Nc1nc(N)c2ccccc2n1	-103*
COc1cccc(OCc2cc(C(=O)N3CCN(c4ccccc4OC)CC3)no2)c1	-139*
C=C1C(=O)C=C[C@]2(C)C[C@@H]3OC(=O)[C@](C)(O)[C@H]3C[C@@H]12	-527*
COc1ccc(-c2cn(Cc3ccc(C(=O)c4ccccc4)cc3)nn2)cc1	-161*
CC(=O)c1c(C)[nH]c(C(=O)OCc2ccc(F)cc2Cl)c1C	-68*
Cc1ccc2[nH]c(=O)c(C3C(C#N)=C(N)Oc4c3ccc3cccnc43)cc2c1 (stereo not drawn)	75
CCOc1cccc(-c2nc3cc(C)ccc3o2)c1	-153*
SMILES	aSyn 5UTR act
Cc1ccc(NC(=O)c2c(C(F)(F)F)nn(C)c2SCc2cccc(C(F)(F)F)c2)cc1C	-102*
CCC(=O)NCCc1nc2cc(NC(=O)c3ccc(Cl)cc3)ccc2n1C	-175*
CN(C)c1ccc(/C=N/NC(=O)c2ccco2)cc1	-78*
Cc1cccc(OCC(=O)NC(C)C(=O)N/N=C/c2c(OCc3ccccc3)ccc3ccccc23)c1 (stereo not drawn)	-138*
COc1ccc(CC2(CO)COc3ccccc3C2=O)cc1 (stereo not drawn)	-64*
CN(C(=O)COC(=O)c1ccc(Cl)cc1N)C1CCCCC1	-82*
O=C(Nc1ccc(-c2cn3ccsc3n2)cc1)C1CCCC1	-95*
O=C(COc1ccccc1Cl)Nc1ccc2c(c1)OCO2	-145*
O=C(NCCC1=CCCCC1)c1ccc(Br)o1	-83*
Cc1ccc(NC(=S)C2=C(O)c3ccccc3N(C)S2(=O)=O)cc1	-100*
O=C(NCCSCc1ccco1)Nc1cccc(Cl)c1	-126*
Cn1c(C(C#N)C(=O)c2ccco2)nc2ccccc21 (stereo not drawn)	-125*
COC(=O)c1ccc(-c2ccc(F)cc2)nc1C	-192*
CCOc1ccc2nc(N=NC3=C(O)CC(C)(C)CC3=O)sc2c1	-98*
COc1ccc(NC(C)c2ccccc2)cc1 (stereo not drawn)	-91*
Clc1cccc(/C(Cc2nc3ccccc3[nH]2)=N\Nc2ccccc2)c1	-64*
Oc1ccc(Nc2ncnc3c2oc2ccccc23)cc1	-116*
CCc1nnc(NC(=O)c2ccc3ncsc3c2)s1	-102*
COc1cc(NC(=O)c2ccccc2F)ccc1NC(=O)c1cc2ccccc2o1	-67*
Oc1ccc(NCc2ccc(OCc3ccccc3)cc2)cc1	-100*
CC(C)(C)OC(=O)N/N=C/c1c[nH]c2ccccc12	-140*
Cn1cc(Br)c(C(=O)NNC(=O)c2ccc(Cl)cc2)n1	-94*
O=S(=O)(/N=C(/NC(=S)Nc1ccccc1)c1ccccc1)c1ccc(Cl)cc1	-99*
CCOc1ccc(C(=O)Nc2cc(C)ccn2)cc1	65
CCOC(=O)C1=C(N)n2c(s/c(=C/c3ccco3)c2=O)=C(C(=O)OC)C1c1ccco1 (stereo not drawn)	-66*
SMILES	aSyn 5UTR act
O=C(Nc1ccc(Cl)c(Cl)c1)Nc1ccccc1O	-105*
Cc1ccc(C)c(NC(=S)NNC(=O)c2csc(C(C)C)c2)c1	-100*
CCn1c(C)nc2cc(C(=O)NNC(=S)Nc3ccc(F)cc3)ccc21	-126*
CN(C)CCNC(=O)c1csc(Nc2cccc3ccccc23)n1	57
Cc1ccc2c(c1)C(O)(CC(=O)/C=C/C=C/c1ccccc1)C(=O)N2 (stereo not drawn)	-112*
Cc1nn(-c2cc(C)c3ccccc3n2)c2c1CCC2	-90*
COc1ccc(NC(=O)c2cc(-c3cc(C)ccc3O)n[nH]2)cc1Cl	-72*
c1cnc(SCCOc2ccc3c(c2)CCC3)nc1	-111*
CSc1nnc(NC(=O)CCc2ccccc2)s1	-65*
COC(=O)c1ccc(NC(=O)CN(c2ccc(OC)cc2)S(C)(=O)=O)cc1	-176*
O=C(NCCc1ccccc1)c1cnc(Cl)c(Cl)c1	-119*
CCCCC[n+]1ccn(C2=C([O-])c3ccccc3C(=O)/C2=N\S(=O)(=O)c2ccc(Cl)cc2)c1	48
O=C(Nc1ccc(NC(=O)C2CC2)nc1)c1ccco1	-121*
Cc1nc2ccc(NC(=O)N(C(C)C)C(C)C)cc2s1	-90*
Cc1csc(NC(=O)c2ccc3c(c2)OCO3)n1	-81*
COC(=O)c1ccccc1NC(=O)COC(=O)c1ccccc1N=Nc1ccc(N(C)C)cc1	-80*
CC(=O)c1cccc(NC(=O)c2ccc(-c3ccccc3[N+](=O)[O-])o2)c1	-238*
O=[N+]([O-])c1ccc(Cl)c(S(=O)(=O)Nc2cccc(-c3ccc(N4CCOCC4)nn3)c2)c1	-108*
O=C(/C=C/c1ccccc1Cl)Nn1cnc2ccccc2c1=O	-137*
O=C(Nc1ccc(Nc2ccccc2)cc1)c1ccccc1F	-174*
CCC(=O)Nc1ccc(-c2ccc(N3CCN(C)CC3)nn2)cc1	-73*
CS(=O)(=O)c1ccc2nc(NC(=O)C3COc4ccccc4O3)sc2c1 (stereo not drawn)	-98*
COc1ccc(NC(=O)Nc2ncccc2C)cc1	-157*
c1cncc(-c2nc(-c3ccc4c(c3)OCO4)cs2)c1	-117*
O=C(COC(=O)c1ccc(-c2nnc(-c3ccccc3)o2)cc1)c1ccccc1	-126*
SMILES	aSyn 5UTR act
O=c1cc(-c2cccc(F)c2)[nH]c2ccccc12	87
CCCCCN=Cc1c(C)[nH]n(-c2nc3ccccc3s2)c1=O	62
COc1ccccc1C(=O)Nc1nnc(-c2ccccc2)s1	-153*
Cc1ccc(C(=O)c2cc([N+](=O)[O-])ccc2N2CCOCC2)cc1	92
O=C(/C=C/c1cccs1)NC(=S)NNC(=O)c1ccccc1O	103
c1csc(-c2cn3ccc4ccccc4c3n2)c1	-209*
O=C(N/N=C/c1c[nH]c2ccccc12)c1cc(-c2ccc(-c3ccccc3)cc2)n[nH]1	-146*
O=C(O)/C=C/c1ccc2ccccc2n1	-64*
Cc1ccc(-c2cn3nc(C)c(C)nc3n2)cc1	73
c1ccc(-c2ccc(-c3nc(-c4ccccn4)no3)cc2)cc1	147
CN=Cc1cc(-c2ccccc2)sc1O	-100*
O=C(CN1C(=O)C2C3C=CC(C4CC34)C2C1=O)Nc1cnc2ccccc2c1 (stereo not drawn)	-83*
CS(=O)(=O)c1ccc2nc(NC(=O)c3cccc(Cl)c3)sc2c1	-72*

High-throughput results: PubChem, Broad Institute
